Drawing on PubChem BioAssay AID651822 (The Scripps Research Institute Molecular Screening Center, 2012), this text covers inhibition for three compounds.

Structures are written as SMILES. The whole screen tested about 2,300 compounds, of which about 970 (42%) were called active. The set was probably picked from earlier hits. Only a sample is shown. Unmarked numbers belong to inactive results. Cut-off read from the data, not from the text of the source: active = inhibition above about 4.5%; inactive = the rest.

This assay deals with Methionine sulfoxide reductase A (Bos taurus). Nature of the assay: bovine MsrA inhibitors, retest, confirmation, biochemical, absorbance, HTS (AID 651822).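 Note: coupled to thioredoxin reductase with NADPH and selenocystamine and DMSO as substrate; 0% = vehicle only and 100% = full effect of reference inhibitor.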 As to conditions: purified bovine MsrA, absorbance read-out; at 15.5 µM; hits give high values.
With `CCCCC(=O)N/N=C/c1c(O)n(CC)c(=S)n(CC)c1=O`, the inhibition was 6.08% (active).

For the compound `COc1ccc(C(=O)C2CCCN(Cc3ccc(C)s3)C2)cc1OC` (stereo not drawn), the inhibition is -0.82%.

As for `CCOc1ccc(-c2cc(C)[n+](CCN(CC)CC)c(-c3ccc(OCC)cc3)c2)cc1`, the inhibition was 3.69%.

In general, inhibition refers to the drop in the measured response relative to a control, in per cent.
